The text below walks through data of a collection of fitness landscapes (doi:10.1126/science.1257360).

Over roughly 140,000 sequences, “enrichment ratio after two sorts for PhoP signalling” has its median near 0; the highest 2% begin near 11. The list comes from a sample in which the highest values are over-represented; it also holds similar and randomly drawn sequences.

B1: PhoQ; a variant is named by its letters at X, in order, P23837 (parent)
chain: MKKLLRLFFPLSLRVRFLLATAAVVLVLSLAYGMVALIGYSVSFDKTTFRLLRGESNLFYTLAKWENNKLHVELPENIDKQSPTMTLIYDENGQLLWAQRDVPWLMKMIQPDWLKSNGFHEIEADVNDTSLLLSGDHSIQQQLQEVREDDDDAEMTHSVAVNVYPATSRMPKLTIVVVDTIPVELKSSYMVWSWFIYVLSANLLLVIPLLWVAAWWSLRPIEALAKEVRELEEHNRELLNPATTRELTSLVRNLNRLLKSERERYDKYRTTLTDLTHSLKTPLXXLQXXLRSLRSEKMSVSDAEPVMLEQISRISQQIGYYLHRASMRGGTLLSRELHPVAPLLDNLTSALNKVYQRKGVNISLDISPEISFVGEQNDFVEVMGNVLDNACKYCLEFVEISARQTDEHLYIVVEDDGPGIPLSKREVIFDRGQRVDTLRPGQGVGLAVAREITEQYEGKIVAGESMLGGARMEVIFGRQHSAPKDE

The variants in the experiment derive from B1. In words: enrichment ratio after two sorts for PhoP signalling (ratio (wild type AVST 3.29)); higher = more functional. To be noted: with PhoP (E. coli).
In the case of DPKY, the enrichment ratio is ≤ 0.25. With MCMW, the enrichment ratio was ≤ 0.25.

As to PTRL, the enrichment ratio was ≤ 0.25. For the variant ETSM, the enrichment ratio was ≤ 0.25. For LHSW, the enrichment ratio was ≤ 0.25. With ASCI, the enrichment ratio turned out to be 19.9. The value for ASCC was 18.2; that for ASIL was 19.5. The value for ASIT was 9.21. Consider ASIQ, for which the enrichment ratio was 5.62.

For ASWN, the enrichment ratio was ≤ 0.25. The value for VRCC was ≤ 0.25; that for ASCS was 4.46; that for ASII was 12.7. Next, ASWL: 5.05. As to ASFH, the enrichment ratio is ≤ 0.25. The value for ASCE was 4.22; that for DFLG was ≤ 0.25; that for RMGP was ≤ 0.25.

With MITD, the enrichment ratio was ≤ 0.25. The value for PINH was ≤ 0.25. The value for EKTC was ≤ 0.25.

For QEPD, the enrichment ratio is ≤ 0.25. The value for ERFK was ≤ 0.25.

Take LKWG: the enrichment ratio is ≤ 0.25.

On to TNVF, for which the enrichment ratio is ≤ 0.25. Consider ASPL, for which the enrichment ratio is 1.12. The value for ASCL was 20.8; that for TARQ was ≤ 0.25. Regarding HHQY, the enrichment ratio is ≤ 0.25.

Take TSST: the enrichment ratio is 15. Next, KSST: ≤ 0.25; SSST: 12.7; SPST: ≤ 0.25. The value for NSST was ≤ 0.25; that for SLST was 2.81; that for QMYK was ≤ 0.25. Next, QIPN: ≤ 0.25; FCES: ≤ 0.25; VVSR: ≤ 0.25. With FSAV, the enrichment ratio was 0.409. The value for NAWV was ≤ 0.25. The value for QGWV was 18.5; that for KAWV was ≤ 0.25. The value for KSYV was ≤ 0.25; that for QSYV was 14.9; that for FFWV was ≤ 0.25. Consider FSWV, for which the enrichment ratio was ≤ 0.25. The value for QAWV was 20.2.

For the variant QEYV, the enrichment ratio is ≤ 0.25. Next, QSAE: ≤ 0.25. Next, QSAV: 12.1; TGVE: ≤ 0.25; HYPL: ≤ 0.25. The value for AGIC was 3.1.

As to RPIA, the enrichment ratio was ≤ 0.25. TYVT: the enrichment ratio is ≤ 0.25. Next, AHFF: ≤ 0.25. Regarding HDNT, the enrichment ratio is ≤ 0.25. The value for WSHN was ≤ 0.25. The value for PSPA was ≤ 0.25; that for LQDQ was ≤ 0.25; that for WDVC was ≤ 0.25. Next, DEVE: ≤ 0.25; QQWV: 11.8.

Take QQVK: the enrichment ratio is ≤ 0.25.

Regarding QGMV, the enrichment ratio worked out at 23.6.

Turning to TSAV, the enrichment ratio is 16.5. The value for QPWV was ≤ 0.25; that for QLWV was ≤ 0.25. Next, QGMS: ≤ 0.25; KSAV: ≤ 0.25. Next, QGIV: ≤ 0.25. Regarding MMAV, the enrichment ratio was 5.57. The value for QSWV was 22.9; that for QRWV was ≤ 0.25.

For the variant IYAV, the enrichment ratio is ≤ 0.25. The value for IMHI was ≤ 0.25. VVLM: the enrichment ratio was determined as 3.83.

With DISV, the enrichment ratio was ≤ 0.25. Next, ASKR: ≤ 0.25. Next, NKAS: ≤ 0.25; ETLP: ≤ 0.25.

On to QAKK, for which the enrichment ratio is ≤ 0.25. The value for YNYA was ≤ 0.25; that for WNDE was ≤ 0.25. For the variant KAYV, the enrichment ratio was ≤ 0.25. The value for QAYI was 8.06; that for QGMI was 19.9. Next, FFMI: ≤ 0.25; QAYV: 12.6; QGMW: ≤ 0.25.

WHSE: the enrichment ratio was ≤ 0.25. Next, PFWH: ≤ 0.25; WKDV: ≤ 0.25. Turning to GTCK, the enrichment ratio is ≤ 0.25. Next, GNLA: 7.72; GTCI: 11.7; GNHF: ≤ 0.25. On to GNCI, for which the enrichment ratio amounted to 14.4. The value for GNNT was ≤ 0.25. As for GNLT, the enrichment ratio is 16.5. Turning to GNYI, the enrichment ratio was ≤ 0.25. Next, GTCA: ≤ 0.25; DCAI: ≤ 0.25.

Turning to WVLT, the enrichment ratio is ≤ 0.25. Next, WFHM: ≤ 0.25; TILT: 2.41; RNAL: ≤ 0.25. Next, MLVQ: ≤ 0.25; VEVV: 2.45; YEIT: ≤ 0.25. The value for KFTH was ≤ 0.25. Consider NGCC, for which the enrichment ratio was ≤ 0.25.

In the case of HGCC, the enrichment ratio was ≤ 0.25. Next, AGCC: 16.1; GGCC: 1.09; AICC: 5.26. For the variant SGCC, the enrichment ratio stood at 14.2.

Regarding FGCC, the enrichment ratio worked out at 13.2. Next, SGCH: 8.61; QGCC: ≤ 0.25. The value for SGFH was ≤ 0.25; that for FGCH was ≤ 0.25.

In the case of TGCC, the enrichment ratio is 21.5. The value for EIKT was ≤ 0.25; that for ELGV was ≤ 0.25. Next, GQWY: ≤ 0.25; AMER: ≤ 0.25. The value for SFYL was ≤ 0.25; that for SREH was ≤ 0.25.

GSFE: the enrichment ratio was ≤ 0.25. Next, CYLP: ≤ 0.25; TDCC: 12.6; FDCC: ≤ 0.25. Next, LTCC: ≤ 0.25; FVLE: ≤ 0.25. The value for KTTE was ≤ 0.25.

Take PKGP: the enrichment ratio was 4.39. Next, AQLF: 15.8; AKLF: 7.81; TKLF: 18. The value for HKLF was ≤ 0.25. The value for STLF was 14.6. As for FQLF, the enrichment ratio stood at 6.28.

For the variant SPLF, the enrichment ratio is ≤ 0.25. Next, KCLF: ≤ 0.25; QCLF: ≤ 0.25.

As to ADLF, the enrichment ratio was ≤ 0.25.

On to KYLF, for which the enrichment ratio was ≤ 0.25. As to GCLF, the enrichment ratio came out at 13.2. Next, LCCL: ≤ 0.25. The value for GKCT was ≤ 0.25.
